Source: PubChem
CCT chaperon mod: modulators of cytosolic chaperonin (CCT/TRiC) activity; purified chaperonin ATPase assay, HTRF ADP detection, 30 min; activity change, % (test concentration not listed), hits read low; 360,000 tested, 0.3% active; AID 651819; in the data active = activity change below about -30%
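ATPase activity: ADP formed was measured by HTRF Transcreener (665/615 nm ratio) after 30 min at 37 deg C with 10 uM ATP. Compounds screened at one 76 uM concentration against 40 or 20 nM TRiC in Tris pH 7.4/KCl/MgCl2/DTT buffer.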
Six1-Eya2 blk: blocks human Six1 binding to Eya2. Q15475+O00167. AlphaScreen GST-Six1/His-Eya2 binding, biochemical; stronger effect = lower value. activity change, % (concentration not given with the values). 360,000 tested, 0.56% active. AID 651725
Target sequence (O00167 whole entry, looked up): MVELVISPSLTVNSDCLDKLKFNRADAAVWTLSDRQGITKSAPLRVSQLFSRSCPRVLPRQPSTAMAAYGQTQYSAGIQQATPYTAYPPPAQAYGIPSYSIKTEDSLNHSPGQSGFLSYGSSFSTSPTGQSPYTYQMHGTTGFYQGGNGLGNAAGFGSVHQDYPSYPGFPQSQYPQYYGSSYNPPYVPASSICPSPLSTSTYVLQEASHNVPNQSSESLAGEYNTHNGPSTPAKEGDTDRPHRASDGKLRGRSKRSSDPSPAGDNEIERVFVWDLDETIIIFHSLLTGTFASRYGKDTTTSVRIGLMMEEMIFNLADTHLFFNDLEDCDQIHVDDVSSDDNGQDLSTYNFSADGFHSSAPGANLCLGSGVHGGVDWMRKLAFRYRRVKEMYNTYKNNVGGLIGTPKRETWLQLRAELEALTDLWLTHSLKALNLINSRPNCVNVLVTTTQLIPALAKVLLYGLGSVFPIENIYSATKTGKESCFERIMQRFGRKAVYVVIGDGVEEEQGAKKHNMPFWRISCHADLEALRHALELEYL
Target sequence (Q15475 whole entry, looked up): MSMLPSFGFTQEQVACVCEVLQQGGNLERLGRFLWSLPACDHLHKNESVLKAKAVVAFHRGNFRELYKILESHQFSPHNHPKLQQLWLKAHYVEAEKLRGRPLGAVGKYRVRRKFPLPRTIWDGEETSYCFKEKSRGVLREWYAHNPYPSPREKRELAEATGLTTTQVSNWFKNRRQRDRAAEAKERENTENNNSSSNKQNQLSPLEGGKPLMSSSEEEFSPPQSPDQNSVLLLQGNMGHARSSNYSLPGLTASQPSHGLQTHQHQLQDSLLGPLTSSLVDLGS
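AlphaScreen luminescence read after one hour at 37 °C in darkness. Pin-transferred compounds met GST-Six1 and His-Eya2 protein (5X stock 250 nM/500 nM) plus glutathione donor and Ni-chelate acceptor beads (5X, 50 ug/mL).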
pAkt inh: inhibitors of Akt phosphorylation; Neuro2A IGF-stimulated pAkt S473 HTRF, 20 min; stronger effect = lower value; activity change, % for hits at 50 µM; 360,000 tested, 0.32% active; AID 651550; in the data active = activity change below about -80%; inconclusive = mostly about -51% to -80%
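Single-point screen (50 µM final compound) in Neuro2A cells stimulated 20 min with 6 nM IGF at 37 deg C. After lysis, Ser473-phosphorylated Akt read by HTRF (ex 330 nm, em 615/665 nm) as the 665/615 ratio.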
CtBP-E1A blk: CtBP/E1A binding inhibition | AlphaScreen GST-E1A/His-CtBP binding, 1536-well; stronger effect = lower value | activity change, % (concentration not given with the values) | 340,000 tested, 0.49% active
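In 5 uL wells, 23 nL compound meets equimolar GST-E1A and His-CtBP (5X stock 125 nM each) for 2 h, 37 °C. Beads (5X, 50 ug/mL) then 1 h, 37 °C, dark.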
* = called active by the depositor; ! = not confirmed by another sample. Only some compounds are listed: those with a hit (about 1.3% of all), similar ones and a draw of the others. Cut-off read from the data, not from the text of the source, unless noted: active = activity change below about -65%; inconclusive = mostly about -30% to -63%; inactive = weaker than that. % is set by controls: 0 for no effect and ±100 for the full control effect.

What do the screens show for `O=C(NCc1ccccn1)C1CC(c2ccc(Cl)c(Cl)c2)=NO1` (stereo not given)?
CCT chaperon mod: 0; Six1-Eya2 blk: -1; pAkt inh: inactive; CtBP-E1A blk: -2

Results for Cc1ccc(-n2ncc3c(=O)n(CC(=O)NCc4ccco4)cnc32)cc1C ?
CCT chaperon mod: -4; Six1-Eya2 blk: 5; pAkt inh: inactive; CtBP-E1A blk: 0

How did COc1ccc(-c2ccc(N)cn2)cn1 do in these assays?
CCT chaperon mod: 2; Six1-Eya2 blk: 1; pAkt inh: inactive; CtBP-E1A blk: 1

Results for CCCCCCNC(=O)O[C@H]1Cn2c(=O)ccc(=O)n2[C@@H]2CN(S(=O)(=O)c3ccc(C)cc3)C[C@]12O ?
CCT chaperon mod: -1; Six1-Eya2 blk: 8; pAkt inh: inactive; CtBP-E1A blk: -3

Results for CN(C)/C=C/C(=O)c1ccc(-n2cccc2)cc1 ?
CCT chaperon mod: 0; Six1-Eya2 blk: -5; pAkt inh: inactive; CtBP-E1A blk: -7

What do the screens show for `Cc1ccc2c(c1)c1c3n2CCNC3CCC1` (stereo not given)?
CCT chaperon mod: -61*!; Six1-Eya2 blk: -22; pAkt inh: inactive; CtBP-E1A blk: -16

How did CCOC(=O)C(Oc1ccc2c(-c3ccccc3)cc(=O)oc2c1C)c1ccccc1 (stereo not given) do in these assays?
CCT chaperon mod: -4; Six1-Eya2 blk: 1; pAkt inh: inactive; CtBP-E1A blk: 12

How did O=C(NCC1CCCO1)c1ccc(Br)c(S(=O)(=O)N2CCOCC2)c1 (stereo not given) do in these assays?
CCT chaperon mod: 0; Six1-Eya2 blk: 3; pAkt inh: inactive; CtBP-E1A blk: 12

How did CC(C#N)Sc1ccc(S(=O)(=O)N(C)C2CCCCC2)cn1 (stereo not given) do in these assays?
CCT chaperon mod: -3; Six1-Eya2 blk: 9; pAkt inh: inactive; CtBP-E1A blk: 9

Results for O=[N+]([O-])c1ccc(NC(c2ccccc2)c2ccc3cccnc3c2O)cc1 (stereo not given) ?
CCT chaperon mod: 0; Six1-Eya2 blk: -18; pAkt inh: inactive; CtBP-E1A blk: -20

How did Cc1ccc2c(c1)S(=O)(=O)c1ccc3ccccc3c1N2 do in these assays?
CCT chaperon mod: -37*; Six1-Eya2 blk: 5; pAkt inh: inactive; CtBP-E1A blk: -2

Results for COc1cccc(/C=N/Nc2snc(SC)c2C#N)c1O ?
CCT chaperon mod: -1; Six1-Eya2 blk: inconclusive; pAkt inh: inactive; CtBP-E1A blk: -76*

How did COc1cc(NCCCCC(C)N)c2nccc(C)c2c1 (stereo not given) do in these assays?
CCT chaperon mod: 1; Six1-Eya2 blk: -15; pAkt inh: inactive; CtBP-E1A blk: -11

What do the screens show for `CCCCC(=O)N(C)c1c(CC)nc2c(OCC(=O)C(C)(C)C)cccn12`?
CCT chaperon mod: 1; Six1-Eya2 blk: 1; pAkt inh: inactive; CtBP-E1A blk: -3

Results for CCCC(=O)NC(c1ccc(OC)cc1)c1ccc2cccnc2c1O (stereo not given) ?
CCT chaperon mod: -1; Six1-Eya2 blk: -90*; pAkt inh: inactive; CtBP-E1A blk: -88*

How did O=C(CCN1CCN(c2ccccc2)CC1)N/N=C/c1ccccc1O do in these assays?
CCT chaperon mod: -2; Six1-Eya2 blk: -70*; pAkt inh: inactive; CtBP-E1A blk: 7

What do the screens show for `O=C(O)c1ccc(Oc2ccc([N+](=O)[O-])cc2)c([N+](=O)[O-])c1`?
CCT chaperon mod: -2; Six1-Eya2 blk: -15; pAkt inh: inactive; CtBP-E1A blk: 11

What do the screens show for `CCOc1ccc(NC(=O)CN2CCN(CC(=O)c3ccc(OCC)cc3)CC2)cc1`?
CCT chaperon mod: -3; Six1-Eya2 blk: -1; pAkt inh: inactive; CtBP-E1A blk: -2

How did NC(=S)N/N=C\c1c2ccccc2cc2ccccc12 do in these assays?
CCT chaperon mod: -2; Six1-Eya2 blk: -11; pAkt inh: inactive; CtBP-E1A blk: -3

What do the screens show for `Cc1ccc2c(c1)N(CC(=O)NC1CCC(C)CC1)C(=O)c1cccnc1O2` (stereo not given)?
CCT chaperon mod: -3; Six1-Eya2 blk: 2; pAkt inh: inactive; CtBP-E1A blk: -2

What do the screens show for `CCCOC(=O)c1ccc(OCC(O)CN2CCN(C(=O)c3ccccc3)CC2)cc1` (stereo not given)?
CCT chaperon mod: -3; Six1-Eya2 blk: 8; pAkt inh: -128%*; CtBP-E1A blk: 5

How did CCOc1ccc(/C=N/OCC(=O)Nc2cc(S(=O)(=O)N3CCOCC3)ccc2OC)cc1 do in these assays?
CCT chaperon mod: -84*; Six1-Eya2 blk: -7; pAkt inh: inactive; CtBP-E1A blk: -4

Results for CC(C)C[C@H]1CNC(=O)C(=O)N1C[C@H]1CCCN1C[C@H](CC(C)C)N1C[C@H](Cc2ccccc2)N(CCc2ccccc2)C(=O)C1=O ?
CCT chaperon mod: 1; Six1-Eya2 blk: -2; pAkt inh: inactive; CtBP-E1A blk: 0

How did Cc1ccc(OCc2nnc(SCC(=O)Nc3ccc4c(c3)OCCO4)n2Cc2ccco2)cc1 do in these assays?
CCT chaperon mod: -1; Six1-Eya2 blk: -3; pAkt inh: -104%*; CtBP-E1A blk: -11

How did Cc1nc2c(c(=O)n1CCC1=CCCCC1)c1nc3ccccc3nc1n2/N=C/c1ccccc1 do in these assays?
CCT chaperon mod: 2; Six1-Eya2 blk: 7; pAkt inh: inactive; CtBP-E1A blk: -14

What do the screens show for `O=C(NNC(=O)c1ccccn1)c1ccc(OC(F)F)cc1`?
CCT chaperon mod: -1; Six1-Eya2 blk: -84*; pAkt inh: inactive; CtBP-E1A blk: -78*

Results for COc1cccc(C2Nc3ccccc3C(=O)N2O)c1O (stereo not given) ?
CCT chaperon mod: -9; Six1-Eya2 blk: 1; pAkt inh: -118%*; CtBP-E1A blk: 2

What do the screens show for `Oc1ccccc1/C=N/NC(=S)NCCc1ccccc1`?
CCT chaperon mod: -2; Six1-Eya2 blk: inconclusive; pAkt inh: inactive; CtBP-E1A blk: -65*

How did CCN(CC)c1ccc(/C=N/NC(=S)NC)c(O)c1 do in these assays?
CCT chaperon mod: -2; Six1-Eya2 blk: -90*; pAkt inh: inactive; CtBP-E1A blk: inconclusive

Results for O=C(NC1CCCCC1)C1c2ccccc2OCC(=O)N1Cc1cccnc1 (stereo not given) ?
CCT chaperon mod: -1; Six1-Eya2 blk: -3; pAkt inh: inactive; CtBP-E1A blk: 1

What do the screens show for `O=C(NN=Cc1cccc2ccccc12)C1CC1`?
CCT chaperon mod: -1; Six1-Eya2 blk: -7; pAkt inh: inactive; CtBP-E1A blk: -2

How did Cc1ccc(-n2cc(C(=O)c3ccc(F)cc3)nn2)cc1Cl do in these assays?
CCT chaperon mod: -10; Six1-Eya2 blk: 9; pAkt inh: -121%*; CtBP-E1A blk: 9

How did O=C(Nn1cc(C(=O)Nc2ccccc2F)c2ccccc2c1=O)c1cnccn1 do in these assays?
CCT chaperon mod: -1; Six1-Eya2 blk: -78*; pAkt inh: inactive; CtBP-E1A blk: inconclusive

Results for CN(C)c1ccc(-n2cccc2)cc1 ?
CCT chaperon mod: -1; Six1-Eya2 blk: -68*; pAkt inh: inactive; CtBP-E1A blk: inconclusive

What do the screens show for `O=C(NNc1c2ccccc2nc2ccccc12)c1ccc(O)cc1`?
CCT chaperon mod: 3; Six1-Eya2 blk: inconclusive; pAkt inh: inactive; CtBP-E1A blk: -75*
